In all, about 69,000 compounds went through this assay and about 8,600 (12%) showed an effect of 50% or more. Shown is part of a subset that was picked to be rich in strong results.

This test deals with Plasmodium berghei. In words: Screen against P. berghei liver stage (PbLuc), transformed with Luciferase, at 10uM. The test is classed as functional, HepG2. The note with it: tested at 10 uM.
Regarding `COc1cccc(C(=O)NC(c2ccccn2)C2CCC(CN)CC2)c1` (centres undefined), the INHIBITION is given as 41.2%.
The value for `Cc1ccccc1CC1(C(=O)O)CCCN(c2ncccn2)C1` (centres undefined) was 8.64%; that for `Cc1sc2nc(CCN)nc(N(C)CCCC3CCCO3)c2c1C` (centres undefined) was 43.2%; that for `Cc1cc(-c2cnc(N3CCSCC3)nc2C(C)C)on1` was 50.8%.
As for `Cc1nnc(CN2C[C@H](NC(=O)CC3CCCC3)[C@@H](C3CC3)C2)s1`, the figure is 64.7%.
The value for `Cc1noc(C)c1S(=O)(=O)NC(=O)COc1ccc(C(C)C)cc1` was 4.1%; that for `Nc1cc2c(nn1)CCN(C(=O)c1cccnc1Oc1ccccc1)C2` was -18.7%; that for `CN(C)C(=O)C1OC2(CCN(c3ncc(F)cn3)CC2)c2ccccc21` (centres undefined) was 49.3%.
For `COc1ccccc1NC(=O)NCCCC(=O)Nc1cn[nH]c1`, the INHIBITION is on record as -12.1%.
The value for `COc1ccccc1CC(=O)N1C[C@@H]2CC[C@H]1CN(Cc1cscn1)C2` was 29.6%; that for `CCN(CC)C(=O)c1cc(C2CCCN2C)ccn1` (centres undefined) was 47.2%; that for `Cn1nc(-c2ccc(Cl)cc2)c(Br)c1C(=O)O` was 65.6%.
As for `CN1CCOC[C@H]1c1nc(C(C)(C)C)c[nH]1`, the figure is 50.2%.
On to `CN(C)c1nc2sc(C(=O)N3CCN(C(=O)OC(C)(C)C)CC3)cc2s1`, for which the INHIBITION came out at -9.39%.
As for `COc1cccc(C(=O)N2CCc3c(nc(N)[nH]c3=O)C2)c1C`, the INHIBITION was determined as 21.8%.
Consider `CNC(=O)CCCNCc1c(C)nn(C)c1N(C)C`, for which the INHIBITION is 14.7%.
Take `CNC(=O)CN1CCc2c(CNc3nccs3)n[nH]c2C1`: the INHIBITION is on record as -4.88%.
As for `O=C(C1CCC1)N1CCN(c2snc3ccccc23)CC1`, the figure is 32.8%.
The value for `O=C(CN1CC(n2cccn2)C1)NCCc1ccc(F)cc1` was -19.4%.
As for `COCCN1C(=O)CO[C@H]2CN(Cc3ccccc3OC)C[C@H]21`, the figure is -17.2%.
Turning to `CCCNC(c1cccnc1)c1ccc(F)cc1F` (centres undefined), the INHIBITION stood at 12.9%.
The value for `CC(C)c1nc(CN2CCCC2c2cnn(C)c2)cs1` (centres undefined) was 19.4%.
As for `CCN1CCC(CC(=O)N2CCn3cccc3C2c2cccnc2)CC1` (centres undefined), the figure is 18.9%; as for `Cc1nn(C)cc1CC(C#N)C(=O)Nc1cccc(O)c1` (centres undefined), 3.58%; as for `CN(C)CCOCC1CN(C(=O)c2ccsc2)Cc2ccnn2C1` (centres undefined), -10.3%.
As for `Cc1noc(C)c1CN1C[C@H]2CC[C@@H](C1)N(Cc1cc(F)cc(F)c1)C2`, the figure is 0.818%.
Consider `CN(CCOc1cccc(S(C)(=O)=O)c1)CC(F)F`, for which the INHIBITION stood at 31.1%.
As for `COCCO[C@H]1CCN(C(=O)C2CCOCC2)[C@H]1Cc1ccncc1`, the figure is 26.7%; as for `Cn1[nH]c(C2CCC2)c(-c2ccc3c(c2)OCO3)c1=N`, 64.7%; as for `CN(C)[C@@H]1CCN(C(=O)c2ccccn2)[C@H]1Cc1cnn(C)c1`, 20.6%.
The value for `NC(=O)N1Cc2nccn2CC(Cn2ncccc2=O)C1` (centres undefined) was 61.9%; that for `Cc1ccccc1-n1ncc2c(=O)n(CCN3CCCCC3)cnc21` was -51.1%.
As for `O=C(c1nn[nH]c1Nc1ccc(Cl)cc1)N1CCSCC1`, the figure is 11.8%; as for `O=c1n(CCNc2cccc3ccccc23)nc2ccccn12`, 65.2%.
For the molecule `COCC(=O)NCc1cc(=O)n2c(n1)CN(Cc1cccs1)CCC2`, the INHIBITION was 25.8%.
The value for `Cc1occc1CN(C)C(=O)Nc1ccc(=O)n(C)c1` was 44.3%; that for `CCc1csc(C2CCCN(C(=O)c3ccncc3)C2)n1` (centres undefined) was 6.1%.
As to `Cc1cc(C2CCCN2C(=O)NCc2cccnc2)on1` (centres undefined), the INHIBITION is 55%.
As for `CC(C)(C)OC(=O)N1CCCN(Cc2ccon2)c2ccccc21`, the figure is 83.6%.
The value for `c1csc(CNc2ccccc2Cn2cncn2)c1` was -56.8%.
As to `Cc1cc2c(=O)n3c(nc2s1)CCN(Cc1cnn(C)c1C)CC3`, the INHIBITION is given as 24.5%.
`O=S(=O)(CCCS(=O)(=O)c1ccc2c(c1)OCCCO2)c1ccccc1`: the INHIBITION was -46.8%.
As for `Cc1nc(NCc2cccc(F)c2)cc(C2CCNCC2)n1`, the figure is 24.8%; as for `CC(=O)N(C)Cc1ccccc1NC(=O)c1cnn(C)c1C`, -18.7%.
As for `CCc1cc(C(=O)N2CCCC2c2nc(O)cc(CC)n2)on1` (centres undefined), the figure is 1.11%; as for `CCc1nc2c(NCC3COc4c(cccc4OC)C3)ncnc2o1` (centres undefined), 55.4%; as for `CNC(=O)[C@@H](c1ccccc1OC)N1CCC[C@H]1C(=O)N1CC[C@@H](O)C1`, -63.5%.
With `Cc1ccccc1CN(C)C(=O)CN1CCCC(Cn2cncn2)C1` (centres undefined), the INHIBITION is -51.5%.
Consider `CO[C@H]1CCN(C2CCOCC2)C[C@@H]1Cc1ccccc1`, for which the INHIBITION came to -8.51%.
Take `CCc1nn(C)c(Cl)c1CN1C[C@H](NC(=O)CCO)[C@@H](C(C)C)C1`: the INHIBITION is 14.8%.
For the molecule `Cc1cnc(Nc2cccc(C3CCCN3Cc3cn(C)nc3C)n2)s1` (centres undefined), the INHIBITION came out at 64.5%.
The value for `Cc1cnc(N2CCCC(O)C2)nc1-c1ccnn1C` (centres undefined) was 16.6%.
The value for `COCc1nc(-c2ccnc(N3CCNCC3)n2)no1` was 38.3%; that for `COc1ccc(-c2nc(CN3CCN(CCO)CC3)co2)cc1` was 59.7%.
